Reference: paper PMC4552634, “A New Set of Chemical Starting Points with Plasmodium falciparum Transmission-Blocking Potential for Antimalarial Drug Discovery” (PLoS ONE, 2015)
Where two headings read alike, the source gives them in different places. In all, about 13,000 compounds went through this assay and about 3,200 (25%) showed an effect of 50% or more. The list shows a part of the results.

Test system: P. falciparum stage V gametocytes
Parameters: BacTiter-Glo ATP luminescence viability of purified stage V gametocytes in 384-well plates, per cent inhibition versus DMSO
Settings: 48 h, 5 µM, inhibitor

Row | SMILES | % Inhibition [%] | % Inhibition (% Inhibition) [%]
1 | O=C(Nc1ccc(Cl)cc1)c1cccc(S(=O)(=O)NC2CCN(CC3CCCCC3)C2)c1 (stereo not drawn) [TCMDC-132483] | -5.409 | –
2 | CN(c1ccccc1C(=O)Nc1ccccc1Oc1ccccc1)S(=O)(=O)c1ccccc1 [TCMDC-125092] | -61.36 | –
3 | CCc1ccc(-n2c(NC(=O)c3ccccc3)nc3ccc(S(=O)(=O)NC(C)C(C)C)cc32)cc1 (stereo not drawn) [TCMDC-136236] | 39.19 | –
4 | COc1cc(C(=O)Nc2ccc3nc(N4CCN(C)CC4)cc(C)c3c2)cc(OC)c1OC [TCMDC-123591] | 10.02 | –
5 | N=C(N)c1ccc(NCc2cccc(C(=O)O)c2)cc1 [TCMDC-136136] | -78.43 | –
6 | c1ccc2c(NCCCCCCCCCNc3ccnc4ccccc34)ccnc2c1 [TCMDC-137750] | 102.2 | –
7 | CCCCSc1ccc2nc(-c3c[nH]c4ccc(C#N)cc34)cn2c1 [TCMDC-134704] | -54.07 | –
8 | O=C(/C=C/c1ccc(Cl)c(Cl)c1)NCC1CCC(N2CCC(c3c[nH]c4ccccc34)CC2)CC1 (stereo not drawn) [TCMDC-139676] | 103.8 | –
9 | CC(=O)C1(c2ccccc2)CCN(CCC2(c3ccc(Cl)c(Cl)c3)CN(C(=O)C3CCCC3)CCO2)CC1 (stereo not drawn) [TCMDC-135325] | -42.49 | –
10 | CC[C@H]1CN2CC[C@@H]1C[C@H]2[C@H](O)c1cc(-c2ccc(Cl)c(Cl)c2)nc2ccc(O)cc12 [TCMDC-141362] | 95.45 | –
11 | O=S(=O)(NC1CCCCN(Cc2ccccc2O)C1)c1ccc(C(F)(F)F)cc1 (stereo not drawn) [TCMDC-141803] | -6.826 | –
12 | CCOc1cc(C(=O)NCc2ccc(Cl)c(Cl)c2)ccc1-c1nc2ccc(Cl)cc2[nH]1 [TCMDC-140903] | 96.39 | –
13 | O=C1Nc2cccc3c2C1(CCCCN1CCC(c2c(-c4ccc(F)cc4)[nH]c4ccccc24)CC1)CCC3 (stereo not drawn) [TCMDC-140656] | 74.07 | –
14 | CN1CCC(NCc2cccc(-c3ccc(S(=O)(=O)NCc4ccccc4)c(F)c3)c2)CC1 [TCMDC-132219] | 107.3 | –
15 | CCCCCCN1CCCN(Cc2ccc(C(=O)Nc3ccc(C)c(F)c3)cc2)CC1 [TCMDC-136411] | 22.16 | –
16 | CC(C)n1ncc2c3c(N)nc(N)nc3ccc21 [TCMDC-137866] | 12.93 | –
17 | CC(=O)Nc1nc(C(=O)Nc2cccc(-c3ccc(-c4nc5cccc(C)c5[nH]4)s3)c2)cs1 [TCMDC-137132] | -23.79 | –
18 | CCCN(CCC)C(=O)c1cc(C(=O)N[C@@H](Cc2ccccc2)[C@H](O)CNC(C)(C)c2cccc(OC)c2)cc(N2CCCCS2(=O)=O)c1 [TCMDC-134674] | 75.74 | –
19 | CC(C)CNCc1ccc(-c2ccc(CN(C(=O)Nc3ccccc3)C3CCN(Cc4ccccc4)CC3)cc2)cc1 [TCMDC-140598] | 108.5 | –
20 | COc1ccccc1NC(=O)Nc1cccc(-c2cccc(-c3nc4ccc(C(F)(F)F)cc4[nH]3)c2)c1 [TCMDC-133205] | 10.02 | –
21 | O=C(Nc1ccc(Cl)cc1Cl)N[C@H]1CCN(CCCCCNC(=O)C2CC2c2ccc(Cl)c(Cl)c2)C1 (stereo partly drawn) [TCMDC-136268] | -5.844 | –
22 | C=CCn1c(Sc2ccc(C#N)c([N+](=O)[O-])c2)nnc1-c1cc(OC)cc(OC)c1 [TCMDC-135590] | 71.82 | –

Row | SMILES | % Inhibition [%] | % Inhibition (% Inhibition) [%]
23 | CC(C)Oc1cc2c(cc1NS(=O)(=O)c1ccc(-c3ccc(Cl)cc3)cc1)CCN(C)CC2 [TCMDC-141459] | 21.1 | –
24 | CCC(C)(C)NC(=O)C(c1cccc(OC)c1)N(C(=O)CNC(=O)c1cccs1)c1ccc2c(c1)OCCO2 (stereo not drawn) [TCMDC-125637] | 1.141 | –
25 | Nc1nc(N)c2c(ccc3nn(C4CCCC4)cc32)n1 [TCMDC-137960] | -20 | –
26 | Cc1cccc2nc(-c3cccc(-c4cccc(CNCCc5ccncc5)c4)c3)[nH]c12.O=C(O)C(F)(F)F [TCMDC-132844] | 3.347 | –
27 | NC1=NC2(CCCCC2)N(OCCCCCCCCNc2nc(N)nc(N)n2)C(N)=N1 [TCMDC-140517] | 6.685 | –
28 | Oc1ccc(CCNc2nc(NCCCOc3cccc(-c4ccccc4)c3)nc(N3CCNCC3)n2)cc1 [TCMDC-134043] | -9.264 | –
29 | CC(C)CN(Cc1c(O)ccc2[nH]c(-c3ccc(F)cc3F)nc12)CC(C)C [TCMDC-136358] | -65.39 | –
30 | O=C(Nc1ccc(C(F)(F)F)cc1)NC1CCN(c2ccnc3ccccc23)CC1 [TCMDC-133587] | 54.56 | –
31 | Nc1ncc(-c2ccc3nccc(-c4ccncc4)c3c2)cc1S(=O)(=O)N1CCOCC1 [TCMDC-134180] | 94.06 | –
32 | O=C(Nc1ccc(Oc2ccccc2)cc1)N(CCN1CCCC1)Cc1ccc(-c2ccc(CN3CCNCC3)cc2)cc1 [TCMDC-139652] | 103.6 | –
33 | O=C(NCC1CC1)C1Cc2c([nH]c3ccc(Br)cc23)C2(CCN(CCc3ccccc3)CC2)N1 (stereo not drawn) [TCMDC-141180] | -28.21 | –
34 | COC(=O)c1ccccc1COc1ccc(CC2(NC(=O)[C@H](Nc3ccc(C#N)c4ccccc34)C(C)(C)C)CCCC2)cc1 [TCMDC-136783] | 21.91 | –
35 | Cn1ccnc1-c1nc2ccccn2c1NCC(=O)Nc1ccccc1N1CCCCC1 [TCMDC-133801] | -70.89 | –
36 | CN1CCN(CCCNCc2cccc(Nc3nccc(Nc4ccc(Oc5ccccc5)cc4)n3)c2)CC1 [TCMDC-138616] | 109.5 | –
37 | O=C(Nc1cccc(-c2cccc(-c3nc4ccc(F)cc4[nH]3)c2)c1)Nc1ccc(F)c(F)c1F [TCMDC-133233] | -45 | –
38 | O=C(NC1CCN(Cc2ccccc2)CC1)c1ccc2c(=O)n(Cc3ccc(Cl)cc3)c(=S)[nH]c2c1 [TCMDC-125694] | 0.6987 | –
39 | CCOC(=O)C1=C(C)NC(C)=C(C(=O)OCC)C1(C(=O)OCc1ccccc1)c1cccc(C(F)(F)F)c1 [TCMDC-132060] | -16.58 | –
40 | COC(=O)c1ccc(CC(C)NCC(O)c2cccc(C(F)(F)F)c2)cc1 (stereo not drawn) [TCMDC-131435] | – | 22.12
41 | CN(C)CCOc1ccc(-c2cc(-c3ccc(Cl)c(O)c3)c(-c3ccncc3)o2)cc1 [TCMDC-141254] | -18.41 | –
42 | NCCCNc1ccc(-c2ccc(NC(=O)Nc3cc(C(F)(F)F)ccc3F)cc2)cn1 [TCMDC-133550] | 53.18 | –
43 | CCc1cc(Br)c(CNCCCNc2cc(=O)c3ccccc3[nH]2)s1 [TCMDC-140745] | -24.29 | –
44 | COc1ccc(CNC2CCN(C)CC2)cc1-c1ccc(S(=O)(=O)NCc2cccnc2)s1 [TCMDC-132261] | 20.62 | –

Row | SMILES | % Inhibition [%] | % Inhibition (% Inhibition) [%]
45 | CSc1nc2cc3c(cc2n1C(=O)c1ccc(C)cc1)OCCO3 [TCMDC-125385] | -23.6 | –
46 | Cc1cccn2c(=O)c3cc(C(=O)NC4CCCCC4)c(=N)n(CCCn4ccnc4)c3nc12 [TCMDC-125136] | 14.71 | –
47 | COC(=O)Cn1c(C2CCN(CC3CCN(C(=O)/C=C/c4ccc(Cl)c(Cl)c4)CC3)CC2)nc2ccccc21 [TCMDC-140298] | 2.762 | –
48 | COc1ccccc1C(=O)Nc1ccc(Nc2nc(C)cc(N(C)C)n2)cc1 [TCMDC-124728] | -11.89 | –
49 | CCN1CCC(N(Cc2ccc(-c3ccc(C(F)(F)F)s3)cc2)C(=O)Cn2c(CCc3cccc(F)c3F)nc(=O)c3ccccc32)CC1 [TCMDC-141282] | 107.7 | –
50 | FC(F)(F)c1cc(Nc2ncnc3ccc(Br)cc23)ccc1OCc1ccccc1 [TCMDC-131923] | 9.607 | –
51 | CCNc1cc(C(=O)N[C@@H](Cc2ccccc2)[C@H](O)CNC2CCSCC2)cc(N2CCCC2=O)c1 [TCMDC-134686] | 19.67 | –
52 | CC(C)(C)Oc1ccc(C[C@@H]2NC3(C(=O)N(Cc4ccc(Cl)c(Cl)c4)c4ccccc43)C3C(=O)N(c4ccc(Br)cc4)C(=O)C32)cc1 (stereo partly drawn) [TCMDC-139775] | -22.32 | –
53 | CC(C)(C)SC1SC(SC(C)(C)C)C(OC(=O)c2ccccc2)C(OC(=O)c2ccccc2)C1OC(=O)c1ccccc1 (stereo not drawn) [TCMDC-131948] | -26.61 | –
54 | COc1cc(Cc2cnc(N)nc2N)cc(OCCCS(=O)(=O)O)c1OC [TCMDC-137357] | -4.274 | –
55 | CN1CC=C(c2c[nH]c3ccc(Oc4ccccc4)cc23)CC1 [TCMDC-138966] | 12.83 | –
56 | CCN(CC)CCN(Cc1ccc(-c2ccc(Cl)cc2)cc1)C(=O)Cn1c(CCc2cccc(F)c2F)nc(=O)c2ccccc21 [TCMDC-141054] | 39.4 | –
57 | Fc1ccc2nc(-c3cccc(-c4ccc(CN5CCCCC5)cc4)c3)[nH]c2c1 [TCMDC-133887] | 2.75 | –
58 | COc1cccc(C(=O)C2CC2CN2CC=C(c3c(C)[nH]c4ccccc34)CC2)c1 (stereo not drawn) [TCMDC-136874] | 78.13 | –
59 | Brc1cc(Br)c2c(c1)C(NCCCNC1CCNc3c(Br)cc(Br)cc31)CCN2 (stereo not drawn) [TCMDC-140067] | -3.983 | –
60 | CN1CCCN(Cc2ccc(-c3cccc(NC(=O)c4ccc(Cl)cc4)c3)cc2)CC1 [TCMDC-132628] | 20.29 | –
61 | O=C(/C=C/c1cc(C(F)(F)F)ccc1F)N1CCC(CN2CCC(c3c[nH]c4ccccc34)CC2)CC1 [TCMDC-139857] | -24.43 | –
62 | Cc1c(NCCCNCc2cc(Cl)cc(Cl)c2Cl)[nH]c2ccccc2c1=O [TCMDC-139498] | -59.03 | –
63 | COc1cccc(-c2cnc(-c3ccncc3)nc2C2CCN(Cc3ccc(NC(C)=O)cc3)CC2)c1 [TCMDC-124592] | 1.604 | –
64 | CN(C)CCN(C)Cc1ccc(-c2ccc3c(Nc4ccc(F)cc4Cl)ccnc3c2)o1 [TCMDC-138447] | 57.57 | –
65 | Cc1cc(NC(=O)NCCN2CCC(NS(=O)(=O)c3ccc(Br)cc3)C2)c2ccccc2n1 (stereo not drawn) [TCMDC-136139] | 5.798 | –
66 | CCCCCCCCCN(CCC)C(=O)[C@@H]1OC(C(=O)OC(c2ccccc2)c2ccccc2)=C[C@H](NC(=O)OC(C)(C)C)[C@H]1NC(C)=O [TCMDC-132020] | -25.5 | –
